The nature of experiment [1]: qHTS of pediatric cancer cell lines to identify multiple opportunities for drug repurposing: Primary screen for A673 cells (AID 1347092). Note: nearly all actives have a fitted effect of over 45% in size. Note: potency is the fitted concentration of half-maximal effect. In a few lines:
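A673 cells (500-1,000 cells/well in growth media) were pre-incubated 5 h at 37 degrees C, then exposed to compounds for 48 h. Viability was read as CellTiter-Glo luminescence; concentration-response curves came directly from the primary screen.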
For orientation: qHTS replaces the single test concentration by a dilution series.

The nature of experiment [2]: qHTS of pediatric cancer cell lines to identify multiple opportunities for drug repurposing: Primary screen for SK-N-MC cells (AID 1347093). Note: potency is the fitted concentration of half-maximal effect. In a few lines:
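Metabolically active cells were quantified by ATP-dependent luminescence (CellTiter-Glo, 15 min at room temperature) following 48 h treatment. Cells had been plated at 500-1,000 per well and settled for 5 h beforehand.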

A short description of experiment [3]: qHTS of pediatric cancer cell lines to identify multiple opportunities for drug repurposing: Primary screen for U-2 OS cells (AID 1347096). Note: nearly all actives have a fitted effect of over 50% in size. In a few lines:
(§1)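 Viability after 48 h compound treatment at 37C, 500-1,000 cells/well, read as ATP luminescence with CellTiter-Glo. Primary screens used 11-point (MIPE, 0.78 nM-46 µM) or 8-point (NPC, 0.59 nM-46 µM) final concentrations; follow-up screens used 11-point dilutions.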

Experiment [4] is described as follows: qHTS of pediatric cancer cell lines to identify multiple opportunities for drug repurposing: Primary screen for Saos-2 cells (AID 1347097). Note: nearly all actives have a fitted effect of over 40% in size. Note: potency is the fitted concentration of half-maximal effect. In outline:
(§2)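 Primary screen of approved and investigational compounds on cells in growth media at 37 degrees C, 5% CO2. MIPE set at 11-point and NPC set at 8-point dilutions; viability scored by ATP-based luminescence at 48 hours.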

Experiment [5] in a line: qHTS of pediatric cancer cell lines to identify multiple opportunities for drug repurposing: Primary screen for SK-N-SH cells (AID 1347098). Note: nearly all actives have a fitted effect of over 65% in size. Note: potency is the fitted concentration of half-maximal effect. In outline:
(§3)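 Cells (500-1,000/well) rested 5 h, then received compounds for 48 h; metabolically active cells were measured by CellTiter-Glo luminescence. Final concentrations spanned up to 46 µM (MIPE, 11-point) or 0.59 nM-46 µM (NPC, 8-point) in primary screens, 11-point in follow-ups.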

Experiment [6] is described as follows: qHTS of pediatric cancer cell lines to identify multiple opportunities for drug repurposing: Primary screen for Rh18 cells (AID 1347102). Note: nearly all actives have a fitted effect of over 65% in size. Note: potency is the fitted concentration of half-maximal effect. In a few lines:
as §1

Experiment [7] can be described thus: qHTS of pediatric cancer cell lines to identify multiple opportunities for drug repurposing: Primary screen for MG 63 (6-TG R) cells (AID 1347105). Note: nearly all actives have a fitted effect of over 50% in size. Note: potency is the fitted concentration of half-maximal effect. In outline: as §2
The nature of experiment [8]: qHTS of pediatric cancer cell lines to identify multiple opportunities for drug repurposing: Primary screen for control Hh wild type fibroblast cells (AID 1347106).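 Note: series mostly up to about 46 µM; a drop in luminescence marks cytotoxicity and a rise apparent proliferation; nearly all actives have a fitted effect of over 55% in size.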 In a few lines:
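Cells (500-1,000/well) in growth media were settled 5 h at 37 degrees C, then given compounds for 48 h. Viability was read as CellTiter-Glo luminescence. Primary runs used MIPE at 11 points (0.78 nM-46 µM) and NPC at 8 points (0.59 nM-46 µM); follow-ups used 11 points.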

Experiment [9] can be described thus: qHTS of pediatric cancer cell lines to identify multiple opportunities for drug repurposing: Primary screen for Rh41 cells (AID 1347108). Note: nearly all actives have a fitted effect of over 70% in size. Note: potency is the fitted concentration of half-maximal effect. In a few lines:
as §2

Experiment [10] is described as follows: qHTS of pediatric cancer cell lines to identify multiple opportunities for drug repurposing: Primary screen for BT-37 cells (AID 1347094). Note: potency is the fitted concentration of half-maximal effect. In outline: as §2
The nature of experiment [11]: qHTS of pediatric cancer cell lines to identify multiple opportunities for drug repurposing: Primary screen for NB-EBc1 cells (AID 1347095). Note: potency is the fitted concentration of half-maximal effect. In a few lines:
as §2

Experiment [12] can be described thus: qHTS of pediatric cancer cell lines to identify multiple opportunities for drug repurposing: Primary screen for LAN-5 cells (AID 1347100). Note: potency is the fitted concentration of half-maximal effect. In a few lines:
as §1

Experiment [13] is described as follows: qHTS of pediatric cancer cell lines to identify multiple opportunities for drug repurposing: Primary screen for RD cells (AID 1347104). Note: nearly all actives have a fitted effect of over 55% in size. Note: potency is the fitted concentration of half-maximal effect. In outline: as §2
Experiment [14] is described as follows: qHTS of pediatric cancer cell lines to identify multiple opportunities for drug repurposing: Primary screen for Rh30 cells (AID 1347107). Note: nearly all actives have a fitted effect of over 75% in size. Note: potency is the fitted concentration of half-maximal effect. In outline:
as §1

Experiment [15] can be described thus: qHTS of pediatric cancer cell lines to identify multiple opportunities for drug repurposing: Primary screen for NB1643 cells (AID 1347099). Note: nearly all actives have a fitted effect of over 50% in size. Note: potency is the fitted concentration of half-maximal effect. In a few lines: as §2
The nature of experiment [16]: qHTS of pediatric cancer cell lines to identify multiple opportunities for drug repurposing: Primary screen for BT-12 cells (AID 1347101). Note: nearly all actives have a fitted effect of over 25% in size. Note: potency is the fitted concentration of half-maximal effect. In a few lines: as §3
The nature of experiment [17]: qHTS of pediatric cancer cell lines to identify multiple opportunities for drug repurposing: Primary screen for OHS-50 cells (AID 1347103). Note: nearly all actives have a fitted effect of over 40% in size. Note: potency is the fitted concentration of half-maximal effect. In outline:
as §3

Experiment [18] is described as follows: qHTS of pediatric cancer cell lines to identify multiple opportunities for drug repurposing: Confirmatory screen for NB1643 cells (AID 1347109). Note: potency is the fitted concentration of half-maximal effect; nearly all actives have a fitted effect of over 45% in size. In outline:
as §1

Experiment [19] in a line: qHTS of pediatric cancer cell lines to identify multiple opportunities for drug repurposing: Confirmatory screen for BT-12 cells (AID 1347112). Note: potency is the fitted concentration of half-maximal effect; nearly all actives have a fitted effect of over 55% in size. In a few lines:
as §1

Experiment [20] in a line: qHTS of pediatric cancer cell lines to identify multiple opportunities for drug repurposing: Confirmatory screen for SK-N-MC cells (AID 1347111).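 Note: potency is the fitted concentration of half-maximal effect; cells exposed to compound for 48 h before the readout; nearly all actives have a fitted effect of over 70% in size.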 In outline: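 SK-N-MC cells at 500-1,000 cells/well in growth media were pre-incubated 5 h, then exposed to compounds at 11-point dilutions for 48 h at 37 degrees C, 5% CO2. Viability was read as CellTiter-Glo luminescence.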

Molecules are shown by their SMILES. Several values for one entry are separate records, joined by “and”; a condition that tells them apart may be missing. Equal values may be shown once. Results filed as inconclusive are left out. Activity calls are given as the source filed them. Calls come from the whole dose curve; as a rule, active = well fitted curve in the direction sought with a large enough effect; inconclusive = small, poorly fitted or top-dose-only effect, or another doubt; inactive = no such curve, though single readings can be large; an effect the other way counts as inactive or inconclusive.

For `Cc1c(CCOc2ccc(C(=O)O)cc2)c2cc(Cl)ccc2n1C(c1ccccc1)c1ccccc1`, the Potency is 18.7 µM (active) in experiment [1], 14.8 µM (active) in [2] and 24.1 µM (active) in experiment [5]. Further, the Potency result in experiment [3], in [4], in experiment [6], in experiment [7], in experiment [8] and in experiment [9] was “inactive” throughout.
Turning to `CCC(C)N(C)C(=O)c1cc2ccccc2c(-c2ccccc2Cl)n1` (centres undefined), the Potency result in [1], in experiment [2], in experiment [10], in [11], in [3] and in experiment [12] was “inactive” each time. The Potency entry in experiment [6], in experiment [13], in [7], in [8] and in experiment [14] was “inactive” in each case.
For `CN1CCN(CCCN2c3ccccc3Sc3ccc(C(F)(F)F)cc32)CC1`, the Potency in [1] was 21.1 µM (active) and 296 nM (active); in experiment [2] it was 1.05 µM (active); in [4] it was 18.7 µM (active); in [5], 12.2 µM (active) and 7.64 µM (active); in [15] it was 3.32 µM (active); in experiment [12], 16.6 µM (active). The Potency in experiment [16] was 24.6 µM (active) and 21.7 µM (active); in [17] it was 27.6 µM (active) and 19.3 µM (active); in experiment [13], 26.6 µM (active) and 18.7 µM (active); in [18] it was 23.3 µM (active); in [19], 23.3 µM (active). Besides, the Potency result in experiment [3], in experiment [6], in [14] and in experiment [9] was “inactive” in each case.
Regarding `Cc1c(CN2CCN(C(=O)C(C)C)CC2)sc2c(N3CCOCC3)nc(-c3cnc(N)nc3)nc12`, the Potency in experiment [1] was 0.469 µM (active); in experiment [2], 0.0235 µM (active); in experiment [10], 0.485 µM (active); in experiment [11] it was 0.118 µM (active); in experiment [4], 0.332 µM (active); in [5] it was 0.961 µM (active). Moreover, the Potency in experiment [15] is 6.62 µM (active); in [12] it was 0.662 µM (active); in experiment [16], 685 nM (active); in experiment [6] it was 0.264 µM (active); in [17], 34.3 nM (active); in experiment [13], 935 nM (active). In addition, the Potency was 0.118 µM (active) in [7], 1.87 µM (active) in experiment [14], 0.235 µM (active) in experiment [9] and 0.465 µM (active) in [20].
In the case of `CCOc1ccc(Cc2cc([C@@H]3O[C@H](CO)[C@@H](O)[C@H](O)[C@@H]3O)ccc2Cl)cc1`, the Potency in experiment [1] is 23.5 µM (active); in [2], 20.9 µM (active). Besides, the Potency entry in experiment [3], in experiment [15], in experiment [6], in [7], in experiment [8] and in experiment [14] was “inactive” each time. Moreover, in experiment [9], the Potency entry is “inactive”.
Take `COc1nc(-c2ccc3c(c2)OCO3)n(-c2ccc(NC(=O)CSc3ccccc3)cc2)n1`: the Potency result in [1], in [10], in [11], in experiment [3], in experiment [5] and in [15] was “inactive” in each case. For the same compound, the Potency result in experiment [12], in experiment [16], in [6], in experiment [13], in experiment [7] and in experiment [8] was “inactive” each time. Besides, the Potency entry in experiment [14] and in [9] was “inactive” each time.
For `NC(=O)C1CCCc2c1[nH]c1ccc(Cl)cc21` (centres undefined), the Potency in experiment [1] is 23.5 µM (active). For the same compound, the Potency result in experiment [10], in [11], in experiment [3], in experiment [12], in experiment [16] and in [6] was “inactive” throughout. Also, the Potency entry in experiment [7] and in [8] was “inactive” in each case.
In the case of `CCCc1nc2c(C)cc(-c3nc4ccccc4n3C)cc2n1Cc1ccc(-c2ccccc2C(=O)O)cc1`, the Potency result in experiment [1], in experiment [10], in experiment [11], in experiment [3], in [4] and in experiment [5] was “inactive” each time. The Potency result in experiment [15], in experiment [12], in [16], in [6], in experiment [17] and in experiment [13] was “inactive” throughout. Moreover, the Potency entry in experiment [7], in experiment [8], in experiment [14] and in experiment [9] was “inactive” in each case.

The values above are taken from PubChem BioAssay (NCATS).
